Out of some 220,000 compounds screened, about 830 (0.38%) were called active. The full list was thinned out, with actives kept by preference. A number with no mark means an inactive call. How the calls were made is not given here.

Regulator of G-protein signaling 16 (Homo sapiens) + Guanine nucleotide-binding protein G(o) subunit alpha (Homo sapiens), sequence (O15492 whole entry, looked up): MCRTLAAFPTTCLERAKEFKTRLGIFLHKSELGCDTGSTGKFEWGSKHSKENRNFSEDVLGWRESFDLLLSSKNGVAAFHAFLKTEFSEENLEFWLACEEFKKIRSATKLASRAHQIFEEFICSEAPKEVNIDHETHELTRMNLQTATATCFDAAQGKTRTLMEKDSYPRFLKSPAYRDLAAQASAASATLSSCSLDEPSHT
Regulator of G-protein signaling 16 (Homo sapiens) + Guanine nucleotide-binding protein G(o) subunit alpha (Homo sapiens), sequence (P09471 whole entry, looked up): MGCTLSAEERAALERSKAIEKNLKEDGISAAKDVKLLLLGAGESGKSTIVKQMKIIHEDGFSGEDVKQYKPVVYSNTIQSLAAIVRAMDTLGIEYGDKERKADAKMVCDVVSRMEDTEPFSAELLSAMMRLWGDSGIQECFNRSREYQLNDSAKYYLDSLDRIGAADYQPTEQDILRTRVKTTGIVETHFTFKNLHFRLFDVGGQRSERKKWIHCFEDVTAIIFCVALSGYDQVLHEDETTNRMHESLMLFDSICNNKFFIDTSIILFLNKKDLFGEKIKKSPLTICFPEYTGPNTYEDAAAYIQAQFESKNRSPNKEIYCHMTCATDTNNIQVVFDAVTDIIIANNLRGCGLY

This experiment addresses Regulator of G-protein signaling 16 (Homo sapiens) + Guanine nucleotide-binding protein G(o) subunit alpha (Homo sapiens) (UniProt O15492+P09471). In words: modulators of RGS16 binding to Galphao, primary screen, biochemical, human proteins, multiplexed bead flow cytometry (AID 1441).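 Further: Galphao activated by GDP with aluminum fluoride before binding.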 Particulars: bead-based flow cytometry RGS16-Galphao binding, fluorescence; at 10 µM; actives lie on both sides. In general terms: In flow cytometry, cells or beads pass a laser one at a time.
As for `CC(C)N(CC#CCC1(O)c2ccccc2-c2ccccc21)C(C)C`, the binding response (% of control) is 180% [activator] (active).
For `CCOC(=O)c1c(-c2ccccc2)oc2ccc(OC(=O)N(C)C)cc12`, the binding response (% of control) is 116%.
The same measure for `CCOC(=O)C1(Cc2ccc(Cl)cc2)CCN(C(C)CCn2cccn2)CC1` (stereo not given): 102%.
For the molecule `O=[N+]([O-])c1ccc(C2C3C(c4ccccc4)=NC4(CCCCC4)N32)cc1` (stereo not given), the binding response (% of control) was 100%.
For `COc1ccc(CN2C(=O)NC(=O)/C(=C\c3ccc(OC)c(OC)c3OC)C2=O)cc1`, the binding response (% of control) is 97.6%.

These data come from PubChem BioAssay AID1441 (NMMLSC, 2008).
